The text below walks through data of ChEMBL document CHEMBL3988442, “University of Dundee, Small-Polar-MMV Screening Library” (2021).

Out of some 38,000 compounds screened, about 1,200 (3.2%) showed an effect of 50% or more. The median lay at about -58%. Many of the other results were omitted from the sample, so strong results are more common in it than they were.

The subject of the assay is Plasmodium falciparum. Kind of assay: Calibr Malaria Delayed Death Assay SOP. It is filed as functional, organism-based. Further details: scale not given: in the data most compounds retested in dose-response had high values. The following applies: concentration 4.99e-06 (unit not given; other assays of the set use mol/L).
Consider `CC(C)(C)C(=O)N1C[C@H](c2ccsc2)[C@H]2CN(Cc3cccs3)CC[C@H]21.Cl`, for which the “Percent Effect” value is 27.72%.

For the molecule `O=C(NCCc1c[nH]c2ccccc12)C1(n2cnnn2)CCCCC1`, the “Percent Effect” value is listed as -28.02%. For `c1cnn(CCNCc2cnc(N3CCCC3)nc2)c1`, the “Percent Effect” value is -23.83%.

`O=C1NCC(C(=O)Nc2ncc(Cc3ccc(F)cc3F)s2)N1` (configuration not stated): the “Percent Effect” value was -63.93%.

`CCc1c(C)sc2c1c(N)nc(=O)n2CCCN(C)C`: the “Percent Effect” value was -156.5%. Take `O=C(c1cc(F)cc(Cl)c1)N1C[C@@H]2CC[C@H](C1)N(Cc1ccccc1)C2`: the “Percent Effect” value is listed as -134.7%. Under `O=C(Cc1n[nH]c(-c2cncc(Br)c2)n1)NCc1cccnc1` stands -11.15%; under `Cc1cc(C(=O)NCc2cccnc2N2CCc3ccccc3C2)[nH]n1`, -34.77%. Consider `Cn1cc(CNCC(c2ccc(Cl)cc2)n2cccn2)cn1` (configuration not stated), for which the “Percent Effect” value stood at 16.07%. Next, `CCC(CO)N(Cc1ccsc1)Cc1cccc(O)c1` (configuration not stated): 67.4%. Regarding `CC(C)[C@@H]1CN(CCCOc2ccc(F)cc2)C[C@H]1NS(C)(=O)=O`, the “Percent Effect” value turned out to be 53.48%. Under `O=C(O)C(F)(F)F.O=C(O)C(F)(F)F.c1cnc(N2CCOCC3(CCCN(Cc4cccs4)C3)C2)nc1` (configuration not stated) stands -21.37%; under `CCc1ncc2c(n1)CN(c1nccc(C3CCCC3)n1)C2`, -48.7%. For the molecule `COc1c(CNC2(c3noc(C)n3)CCC2)c(C)nn1C.Cl`, the “Percent Effect” value was determined as -62.55%. Regarding `Cc1ccc(C(=O)Nc2ccc3c(c2)N(C)CCN(C)C3)c(=O)[nH]1`, the “Percent Effect” value was -25.5%. Turning to `COc1ccccc1C1(CNc2ccc(C(=O)N(C)C)cn2)CC1`, the “Percent Effect” value is on record as -78.51%. As for `Cl.NC(=O)N1CC2(CCNCC2)c2cc(Cl)ccc21`, the “Percent Effect” value is listed as -64.91%.

Consider `COCCOCC(=O)NC1CCN(c2ccccn2)CC1`, for which the “Percent Effect” value was -21.4%. As to `CC(=O)N1CCC(NC(=O)c2cc(Cl)ccc2O)CC1`, the “Percent Effect” value is on record as -71.2%. For `CS(=O)(=O)NC(=O)c1nnn(-c2cccc(F)c2)c1C1CC1`, the “Percent Effect” value was -54.99%.

Consider `Cc1ccc(O)c(CNC2CCc3nc(C)nn3C2)n1` (configuration not stated), for which the “Percent Effect” value is -50.72%. Take `Cc1nc(C)n(CC2CCCN2Cc2ncc(-c3ccccc3)o2)n1` (configuration not stated): the “Percent Effect” value is 26.63%. Consider `Cc1ccccc1CS(=O)(=O)NCCCN1CCCC1`, for which the “Percent Effect” value is recorded as 22.31%. For `CN1CCO[C@@H]2CN(S(=O)(=O)c3cccs3)CC[C@@H]2C1.O=C(O)C(F)(F)F`, the “Percent Effect” value is recorded as -26.8%. Next, `Cc1ccc(N2CC[C@H](OCC3CC3)[C@@H]2Cc2cccnc2)nn1.O=C(O)C(F)(F)F`: -86.08%; `O=S(=O)(NCC1CCN(CCN2CCOCC2)C1)c1ccccc1F` (configuration not stated): -18.99%. Next, `Cn1cc(CN2CCCC(CCc3ccc(F)cc3F)C2)cn1` (configuration not stated): 88.72%.

`CC(C)C1Nc2ccccc2C(=O)N1CC(=O)Nc1nc2c(s1)CCC2` (configuration not stated): the “Percent Effect” value was 15.72%. On to `Cc1nsc(N2CCCN(c3nc(C4CC4)ns3)CC2)n1`, for which the “Percent Effect” value is listed as -111.5%. Next, `N#Cc1ccc(C2CC(=O)Nc3c2cnn3C2CCCC2)cc1` (configuration not stated): 52.33%; `COCCNC(=O)C1CN(C(N)=O)Cc2ccnn2C1` (configuration not stated): -83.21%. Under `NC(=O)CCC1CCCN(c2ccnc3cc(F)ccc23)C1` (configuration not stated) stands 82.57%; under `CCn1ccnc1CN1CCCC(CO)(CCCc2ccccc2)C1` (configuration not stated), 5.561%; under `CC(C)CCNC(=O)NC(C)c1nncn1C` (configuration not stated), -95.25%. Take `CCN(Cc1csc(C)n1)c1cccc(CO)c1`: the “Percent Effect” value turned out to be -39.75%. As to `O=C1CC2(CCN(CCCO)CC2)CN1Cc1ccc(F)c(F)c1`, the “Percent Effect” value is on record as -28.18%.

In the case of `Cc1cc(N(C)CCN(C)C2CCCC2)n2nc(C)cc2n1`, the “Percent Effect” value stood at 53.42%. Take `O=C(C[C@@H]1COC[C@H]2CN(Cc3cccnc3)C[C@@H]12)N1CCCC1.O=C(O)C(F)(F)F.O=C(O)C(F)(F)F`: the “Percent Effect” value came to -138.8%. As to `CC(C)[C@@H]1CN(S(=O)(=O)c2cccc(C(=O)O)c2)C[C@H]1N(C)C`, the “Percent Effect” value is given as -75.82%. As to `Cn1cc(C2CCCN2C(=O)CCCOc2ccc(F)cc2)cn1` (configuration not stated), the “Percent Effect” value is on record as -105.8%. For the molecule `CCOCCN1CCN([C@@H]2c3ccccc3C3(CCNCC3)[C@H]2O)CC1`, the “Percent Effect” value is on record as -70.37%.

Turning to `CCCNc1cc(C(=O)N2CCOCC2)nc(C)n1`, the “Percent Effect” value is on record as -41.3%. For the molecule `c1cncc(N2CCOC3(CCCN(c4nncs4)C3)C2)c1` (configuration not stated), the “Percent Effect” value is reported as -13.46%. Under `COCCCNC(=O)c1ccn(-c2ccc3ccccn23)n1` stands -7.182%.

Take `CNC(=O)Cc1cc2nccc(-c3c(OC)cccc3OC)n2n1`: the “Percent Effect” value is -192.8%. Take `Cc1ccnn1CCN1CCCC2(CCC(=O)N(C3CCCC3)C2)C1` (configuration not stated): the “Percent Effect” value is listed as -99.39%.

As for `Cc1sc2nc(C(F)(F)F)nc(N3CCN(C)CC3)c2c1C`, the “Percent Effect” value worked out at 10.88%. As for `CCN(CC)[C@H]1COC[C@@H]2CN(Cc3cnn(C)c3)C[C@@H]21`, the “Percent Effect” value was -7.149%. Take `CCCN(CCC)c1ncc(S(=O)(=O)c2ccc(OC)cc2)c(N)n1`: the “Percent Effect” value amounted to 66.8%. On to `CN1CCN(C[C@@H]2OC[C@H]3CN(Cc4ccsc4)CC[C@H]32)CC1.O=C(O)C(F)(F)F.O=C(O)C(F)(F)F.O=C(O)C(F)(F)F`, for which the “Percent Effect” value is reported as 7.397%. As to `Cc1cc(CN2CCN(c3ccnc(-c4ccccc4)n3)CC2)no1`, the “Percent Effect” value is -117.2%.

For the molecule `Cn1nccc1-c1nnn2c1COC(CNCc1nccs1)C2.O=C(O)C(F)(F)F` (configuration not stated), the “Percent Effect” value is reported as -38.88%. With `Cn1cnc2c1CCN(Cc1ccc(Cl)c3cccnc13)C2`, the “Percent Effect” value is given as -32.7%. As for `Cc1cc(CN2CCC(C3CCN(CCc4ccccc4)CC3)C2)[nH]n1` (configuration not stated), the “Percent Effect” value is 93.56%. Under `COc1cc(I)c(Cl)cc1C(=O)N(C)CC(=O)NC(C)(C)C` stands -34.35%; under `COc1cc(CN2CC(=O)N(c3ccc(C)cc3)CC2C)cc(OC)c1` (configuration not stated), 43.44%. Next, `Cc1c[nH]c(CN2CCC3(CCCN(Cc4ccc(F)c(F)c4)C3)C2)n1` (configuration not stated): 79.41%; `COc1ccccc1N1CCC(CNS(=O)(=O)c2cccs2)C1` (configuration not stated): 4.169%; `CN1CCN(c2nccc(-c3cncnc3C3CCCCC3)n2)CC1`: 60.54%. Regarding `COc1cccc(C2CCCN2C(=O)NCCCn2cccn2)c1` (configuration not stated), the “Percent Effect” value was -100.5%.

Take `OC[C@@H]1CCCN1c1nccc(-c2c[nH]nc2-c2ccncc2)n1`: the “Percent Effect” value was found to be 66.81%. Consider `CN1CCCN(C[C@@H]2CN(C(=O)N3CCOCC3)C[C@@H]2CO)CC1`, for which the “Percent Effect” value is -70.22%. For the molecule `CCN(CC)S(=O)(=O)CC(=O)N1CCc2ccc(F)cc21`, the “Percent Effect” value was determined as -118.6%. Consider `CCCSCC(=O)N1CCCC(CO)(CCC)C1` (configuration not stated), for which the “Percent Effect” value is given as -200.5%. On to `NC(=O)c1nc(-c2cccc(Cl)c2)oc1N`, for which the “Percent Effect” value is on record as -143.3%.

As for `CCOc1ccc2ccccc2c1CNCC1CCNCC1.Cl.Cl`, the “Percent Effect” value was 91.29%. `CCc1[nH]c2c(CNc3cncc(C(=O)N(C)C)n3)cc(C)cc2c1C`: the “Percent Effect” value is listed as -71.53%.
